The structures appear in SMILES notation. The campaign covered roughly 300,000 compounds. About 37,000 (12%) were called active. Cut-off read from the data, not from the text of the source: active = max response mostly above about 13% (no sharp cut-off); inactive = mostly below about 14%. Only a selection was taken, and actives are over-represented in it overall.

The test can be described thus: Cycloheximide Counterscreen for Small Molecule Inhibitors of Shiga Toxin. Note: read at 38.3 µM for the half of the compounds with a filed dose; 0% is about no effect. The note with it: cell reporter, cycloheximide protein synthesis inhibition counterscreen; hits give high values.
As for `CCOC(=O)c1c(C)[nH]c(C(=O)COc2ccc3c(c2)OCO3)c1C`, the max response was 18% (inactive).

As to `CN(C(=O)CSc1nnc(-c2n[nH]c3ccccc23)o1)c1ccccc1`, the max response was 15.1% (active).

Regarding `C=CCN(Cc1nc(-c2cc(OC)c3c(c2)OCO3)oc1C)C1CCS(=O)(=O)C1` (stereo not drawn), the max response was -2.18% (inactive).

On to `Cc1ccc2nc(-c3ccncc3)cc(C(=O)Nc3ccc(OC(F)F)cc3)c2c1`, for which the max response was -4.25% (inactive).

Regarding `O=C(NC1CCCC1)C1CCN(C(=O)Nc2cccc(Cl)c2)CC1`, the max response is -1.38% (inactive).

With `Cc1coc2c1c(C)cc1oc(=O)c(CC(=O)NCC(=O)N[C@H](C(=O)O)C(C)C)c(C)c12`, the max response is -5.82% (inactive).

In the case of `CCOC(=O)c1ccc2[nH]c3c(c2c1)CCCC3NC=O` (stereo not drawn), the max response was 13.2% (active).

Turning to `Cc1sc2nc(CSCC(=O)Nc3c(Cl)cccc3Cl)[nH]c(=O)c2c1C`, the max response was 13.5% (inactive).

Consider `Cn1ccc(=Nc2ccc(NC(=O)c3ccc(N=c4ccn(C)c5ccc([N+](=O)[O-])cc45)cc3)cc2)cc1`, for which the max response is -1.72% (inactive).

On to `O=C(CSc1ccc(/C=N/NC(=O)c2cccc(F)c2)o1)Nc1ccccc1`, for which the max response is 47.1% (active).

As for `Cc1ccc(OCC(=O)Nc2nnc(-c3ccco3)s2)cc1`, the max response is -1.91% (inactive).

Consider `O=C(Nc1nc(-c2ccc(-c3ccccc3)cc2)cs1)c1cnccn1`, for which the max response was 35.3% (active).

As to `Cc1ccc(-n2cc3ccc([N+](=O)[O-])cc3n2)cc1`, the max response was 46.9% (active).

In the case of `Cc1ccnc(NC(=O)c2ccco2)n1`, the max response was 10.2% (inactive).

As for `NS(=O)(=O)c1ccc(NC(=S)N2CCCC2)cc1`, the max response is -1.21% (inactive).

In the case of `Cc1cnc(NC(=O)C2CCCC2)s1`, the max response was 23.2% (active).

For `CC(=O)c1c(O)cc2n(c1=O)-c1ccc(Cl)cc1C2(C)C`, the max response is -1.91% (inactive).

In the case of `Cc1ccc(NC(=O)C2CCN(S(=O)(=O)c3ccc4c(c3)NC(=O)CO4)CC2)cc1C`, the max response was 1.16% (inactive).

For `Cc1ccc(Cn2c(C)nc3c(c2=O)c2nc4ccccc4nc2n3Cc2ccco2)cc1`, the max response is 15.8% (active).

For the molecule `NS(=O)(=O)c1ccc(CCNc2nc(C(F)(F)F)nc3ccccc23)cc1`, the max response is -0.703% (inactive).

On to `Cc1nn(-c2ccccc2)c(C)c1/C=C/C(=O)OC(C)C(N)=O` (stereo not drawn), for which the max response was 18.6% (active).

As for `C=CCn1c(SCc2cccc(F)c2)nc2cc(C(=O)N3CCC(C(N)=O)CC3)ccc2c1=O`, the max response was -5.75% (inactive).

With `Cc1c(OC(C)C(=O)NCC2CCC(C(=O)O)CC2)ccc2c1oc(=O)c1ccccc12` (stereo not drawn), the max response was -1.17% (inactive).

Take `COc1cc(C(C)=O)ccc1OC(=O)CN1C(=O)c2ccccc2C1=O`: the max response is -2.6% (inactive).

`COc1cc2ccccc2cc1C(=O)Nc1ccc(NC(=O)c2cccs2)cc1`: the max response is -2.59% (inactive).

On to `CCN(CC)C(=O)COc1coc(CN2CCN(Cc3ccccc3)CC2)cc1=O`, for which the max response was -3.15% (inactive).

For the molecule `COc1cccc(CNC(=O)C2CCCN(S(=O)(=O)N3CC(C)CC(C)C3)C2)c1` (stereo not drawn), the max response was 3.03% (inactive).

As to `CCN(C(=O)CSc1nnc(-c2ccncc2)o1)c1ccccc1`, the max response is -2.4% (inactive).

`COC(=O)c1cc(S(=O)(=O)N2CCN(c3cc(C)ccc3C)CC2)c[nH]1`: the max response was 1.68% (inactive).

On to `O=C(NNS(=O)(=O)c1ccc(F)cc1)C1CCCCC1`, for which the max response was -1.22% (inactive).

Regarding `CCCCCOc1ccc(/C=C/C(=O)NCCc2nc3ccccc3[nH]2)cc1OC`, the max response was 1.2% (inactive).

As for `COc1ccc(-c2nc3cc([N+](=O)[O-])ccc3o2)cc1OC`, the max response is 24% (active).

As for `Cc1ccccc1OCC(=O)N(Cc1cccc(F)c1)C1CCS(=O)(=O)C1` (stereo not drawn), the max response was -13% (inactive).

Turning to `CN(C(=O)COC(=O)c1nc(Cl)ccc1Cl)C1CCS(=O)(=O)C1` (stereo not drawn), the max response is -1.17% (inactive).

As for `Cc1cc2oc(=O)cc(CN3CCN(Cc4ccccc4)CC3)c2cc1C`, the max response was 1.14% (inactive).

In the case of `COc1ccc(N2CCC(CNC(=S)Nc3c(C)cccc3C)C2)cc1` (stereo not drawn), the max response is -1.13% (inactive).

Consider `Cc1nc2ccccc2n1CC(O)c1ccccc1` (stereo not drawn), for which the max response was -1.62% (inactive).

Turning to `O=C(c1nnc(-c2ccc(Cl)cc2)o1)C1CCCC1`, the max response is 15.5% (active).

Turning to `CN(C(=O)COC(=O)CNC(=O)C12CC3CC(CC(C3)C1)C2)c1ccccc1`, the max response was 1.16% (inactive).

As for `CCN(CC)c1ccc(/C=N/Nc2nc(C)cc(C)n2)c(O)c1`, the max response is 22.2% (active).

Consider `Cc1ccc(C(=O)N/C(=C/c2cccs2)C(=O)NCC2CCCO2)cc1` (stereo not drawn), for which the max response is -3.91% (inactive).

Take `COc1ccc(-c2csc(-c3cccs3)n2)cc1OC`: the max response is 59.6% (active).

`Cc1cc(C(F)(F)F)nc(SCC(=O)Nc2nccs2)n1`: the max response was -1.23% (inactive).

Consider `O=C(Cc1ccccc1)NC(=S)Nc1ccc(N2CCCCC2)cc1`, for which the max response is 20.2% (inactive).

Turning to `CC1(C)CC2CC(C)(CN2c2ncnc3ccc(Br)cc23)C1` (stereo not drawn), the max response was -0.269% (inactive).

`Cc1[nH]c(C)c(S(=O)(=O)N2CCN(c3cccc(C(F)(F)F)c3)CC2)c1C(=O)N1CCCCC1`: the max response is 0.664% (inactive).

In the case of `COCCN(C(=O)C(C)C)c1nnc(-c2ccc(C(C)(C)C)cc2)s1`, the max response is 13.2% (inactive).

As to `COc1ccc(OC)c(C(=O)NC(CC(N)=O)c2ccc(N3CCC(N4CCCCC4)CC3)c([N+](=O)[O-])c2)c1` (stereo not drawn), the max response is 4.9% (inactive).

For `O=C(Cn1cnc2c(cnn2-c2ccc(F)cc2)c1=O)NCCc1ccccc1`, the max response was -1.32% (inactive).

For the molecule `OC(COCCC12CC3CC(CC(C3)C1)C2)CN1CCCCC1` (stereo not drawn), the max response is -4.31% (inactive).

Take `COc1ccc(C)cc1NC(=O)CSc1ccc(Cl)cc1`: the max response is 2.38% (inactive).

Consider `COc1ccccc1C1C(C(N)=O)=C(C)Nc2nc(CCCO)nn21` (stereo not drawn), for which the max response was -5.85% (inactive).

With `O=C(CNC(=O)c1ccco1)OCC(=O)c1ccccc1`, the max response was 19.9% (inactive).

Regarding `O=C(NCCOc1ccccc1)c1ccccc1`, the max response is 68.1% (active).

Regarding `O=C(Oc1ccc(Br)cc1)c1cccnc1`, the max response was 7.39% (inactive).

Turning to `COCc1c(C(=O)N/N=C/C2CC=CCC2)nnn1-c1nonc1N` (stereo not drawn), the max response was 1.58% (inactive).

As to `O=C(Nc1ccc(S(=O)(=O)N2CCCC2)cc1Cl)C1=COCCO1`, the max response was -1.75% (inactive).

Consider `Cc1ccccc1NC(=S)NNC(=O)c1cccc(Br)c1`, for which the max response is 17.3% (active).

As for `C/[N+]([O-])=C\c1ccc([N+](=O)[O-])o1`, the max response is 8.46% (inactive).

For `Cc1ccc(CN2CCC(n3nccc3NC(=O)CCCc3ccccc3)CC2)o1`, the max response is 2.06% (inactive).

Consider `Nc1c(Cl)cc(-c2csc(N3CCCC3c3nc4cc(Cl)c(Cl)cc4n3CCOCCO)n2)cc1Cl` (stereo not drawn), for which the max response is 2.13% (inactive).

Take `COc1ccc(C23NCCN2C(=O)c2ccccc23)cc1` (stereo not drawn): the max response was -7.41% (inactive).

As for `COc1ccc(C2(CNC(=O)C(c3ccccc3)c3ccccc3)CCOCC2)cc1OC`, the max response is 4.44% (inactive).

On to `N/C(Cc1ccc([N+](=O)[O-])cc1)=N\OC(=O)COc1ccc2ccccc2c1`, for which the max response is -3.82% (inactive).

Turning to `N/C(=N\OC(=O)c1cc(-c2ccccc2)nc2ccccc12)c1ccncc1`, the max response was -3.22% (inactive).

As to `Cc1onc(-c2ccccc2Cl)c1C(=O)OCC(=O)c1ccccc1`, the max response was 38.6% (active).

As to `COc1ccc(N(C(=O)c2snc(C(N)=O)c2N)C(C(=O)NC2CCCC2)c2ccco2)cc1OC` (stereo not drawn), the max response was -2.38% (inactive).

Turning to `CCc1ccccc1S(=O)(=O)Cc1ccc(C(=O)NCCc2ccccc2)o1`, the max response was 16% (inactive).

`Cc1ccc(N2C(=O)C3CC3C2=O)cc1` (stereo not drawn): the max response was -6.06% (inactive).

As to `CN1CCN(C(=O)CCc2nc(-c3ccc(Cl)cc3)no2)CC1`, the max response is 7.26% (inactive).

On to `CC1CCN(C(=S)NC(=O)c2ccccc2Br)CC1`, for which the max response was 3.84% (inactive).

For `COc1ccc(-c2cc(C(=O)N(C)Cc3ccccc3)c3ccccc3n2)cc1`, the max response was 10.1% (inactive).

In the case of `N#Cc1cccc(NC(=O)CN2CCCCCC2)c1`, the max response was 4.22% (inactive).

With `Cc1ccc(Cn2ncc3c4sc(C)cc4n(C)c3c2=O)c(C)c1`, the max response was 5.87% (inactive).

Take `Cc1cccc2cc3c(N)c(C(=O)N4CCCc5ccccc54)sc3nc12`: the max response is -2.83% (inactive).

With `NC(=O)COc1ccc(NC(=O)c2ccccc2-c2ccccc2)cc1`, the max response is -2.28% (inactive).

With `O=C(CSc1nnnn1-c1ccc(O)cc1)N1N=C(c2ccc3ccccc3c2)CC1c1ccccc1` (stereo not drawn), the max response was 6% (inactive).

For `CCOc1ccc(Br)cc1CSC(=N)N`, the max response was -0.921% (inactive).

In the case of `FC(F)(F)c1nnc2sc(-c3ccco3)nn12`, the max response was -1.25% (inactive).

As for `COC(=O)c1c(CCl)noc1C(=O)NC(C)C`, the max response was -0.666% (inactive).

Consider `CC1CN(C(=S)SCC(=O)c2ccccc2)CC(C)O1` (stereo not drawn), for which the max response was 34.8% (active).

For the molecule `Nc1nc(NCC2CCCO2)nc(Nc2ccccc2F)c1[N+](=O)[O-]` (stereo not drawn), the max response is -2.31% (inactive).

Turning to `COc1ccc(NC(=O)C2CCC(CNS(=O)(=O)c3csc(C(N)=O)c3)CC2)cc1OC` (stereo not drawn), the max response is -7.21% (inactive).

`COC(=O)c1ccc(CNC(=O)C2CCC(=O)N(Cc3ccccn3)C2)cc1` (stereo not drawn): the max response is -0.637% (inactive).

Regarding `CCN1CCN(C(=O)CSc2ccc(C)cc2)CC1`, the max response is 15.7% (active).

On to `O=C(Nc1ccccc1F)c1ccc(Cn2cc(Br)cn2)cc1`, for which the max response is 27.6% (active).

As to `Cc1ccc(NC(=O)CC2C(=O)N(Cc3ccccc3)C(=S)N2NC(=O)c2cccc(F)c2)c(C)c1` (stereo not drawn), the max response was -8.81% (inactive).

For the molecule `O=C(Cn1c(-c2cscn2)nc2ccccc21)Nc1ccc(Cl)cc1`, the max response is -2.37% (inactive).

As for `Cc1ccccc1NC(=O)c1ccccc1`, the max response is 15.4% (active).

On to `COc1ccc(CN2CCC(n3nccc3NC(=O)CCCc3ccccc3)CC2)cc1C`, for which the max response was -6.15% (inactive).

Consider `CCCCC(=O)Nc1ccc(C(=O)NCCCn2ccnc2)cc1`, for which the max response was 3.08% (inactive).

In the case of `Cc1cc(Cl)c2oc(C(=O)N(C)C(C)c3ccccn3)c(C)c2c1` (stereo not drawn), the max response was 28.7% (active).

In the case of `COc1cc(OC)cc(-c2nnc(SCC(=O)Nc3ccc(C(=O)O)cc3)s2)c1`, the max response was -1.06% (inactive).

Consider `COc1ccc(CN(Cc2ccc(OC)cc2)C(=O)c2cccs2)cc1`, for which the max response was 4.04% (inactive).

Turning to `Cc1cc(C(=O)COc2ccccc2[N+](=O)[O-])c(C)n1-c1cccc(S(=O)(=O)N2CCOCC2)c1`, the max response was 0.979% (inactive).

Regarding `Cc1ccc2nc(COc3ccc(N(C)S(=O)(=O)c4ccccc4)cc3)cc(=O)n2c1`, the max response was -1.15% (inactive).

Turning to `COc1cccc(NC(=O)Cn2c3ccc(F)cc3c3nc4n(c(=O)c32)CCS4)c1`, the max response is 4.56% (inactive).

Turning to `Cc1nn(-c2ccccn2)c2c1C(c1ccncc1)C1=C(CC(C)(C)CC1=O)N2` (stereo not drawn), the max response was -5.72% (inactive).

Values taken from PubChem BioAssay AID2314 (National Center for Advancing Translational Sciences (NCATS), 2010).
